Source: PubChem BioAssay (NCATS)
Records with an inconclusive call do not appear. Active and inactive are the calls of the source. Calls come from the whole dose curve; as a rule, active = well fitted curve in the direction sought with a large enough effect; inconclusive = small, poorly fitted or top-dose-only effect, or another doubt; inactive = no such curve, though single readings can be large; an effect the other way counts as inactive or inconclusive.

Key:
[1] = qHTS of pediatric cancer cell lines to identify multiple opportunities for drug repurposing: Primary screen for TC32 cells (AID 1347089); note: nearly all actives have a fitted effect of over 60% in size; note: potency is the fitted concentration of half-maximal effect
How it was run: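 A viability screen of TC32 cells was run over 48 h, with primary MIPE doses spanning 0.78 nM–46 µM and NPC doses 0.59 nM–46 µM. ATP luminescence (CellTiter-Glo) served as the read-out.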

[2] = qHTS of pediatric cancer cell lines to identify multiple opportunities for drug repurposing: Primary screen for DAOY cells (AID 1347090); note: nearly all actives have a fitted effect of over 55% in size; note: potency is the fitted concentration of half-maximal effect
How it was run: (§1)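 Eight- or eleven-point concentration series, 48 h treatment at 37 degrees C in growth media; readout CellTiter-Glo luminescence. Potency and efficacy were taken from the concentration-response curves.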

[3] = qHTS of pediatric cancer cell lines to identify multiple opportunities for drug repurposing: Primary screen for SJ-GBM2 cells (AID 1347091); note: potency is the fitted concentration of half-maximal effect
How it was run: as §1

[4] = qHTS of pediatric cancer cell lines to identify multiple opportunities for drug repurposing: Primary screen for A673 cells (AID 1347092); note: nearly all actives have a fitted effect of over 45% in size; note: potency is the fitted concentration of half-maximal effect
How it was run: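 Titration-based qHTS on A673 cells: MIPE compounds spanned 11 points (0.78 nM to 46 µM final), NPC compounds 8 points (0.59 nM to 46 µM final). Viability after 48 h was measured by ATP luminescence.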

[5] = qHTS of pediatric cancer cell lines to identify multiple opportunities for drug repurposing: Primary screen for SK-N-MC cells (AID 1347093); note: potency is the fitted concentration of half-maximal effect
How it was run: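 Metabolically active cells were quantified by ATP-dependent luminescence (CellTiter-Glo, 15 min at room temperature) following 48 h treatment. Cells had been plated at 500-1,000 per well and settled for 5 h beforehand.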

[6] = qHTS of pediatric cancer cell lines to identify multiple opportunities for drug repurposing: Primary screen for BT-37 cells (AID 1347094); note: potency is the fitted concentration of half-maximal effect
How it was run: (§2)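 Phenotypic viability qHTS, 48 h compound exposure, CellTiter-Glo luminescence read-out; multi-concentration dosing so that potency and efficacy derive directly from the primary screen's curves.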

[7] = qHTS of pediatric cancer cell lines to identify multiple opportunities for drug repurposing: Primary screen for NB-EBc1 cells (AID 1347095); note: potency is the fitted concentration of half-maximal effect
How it was run: as §2

[8] = qHTS of pediatric cancer cell lines to identify multiple opportunities for drug repurposing: Primary screen for Saos-2 cells (AID 1347097); note: nearly all actives have a fitted effect of over 40% in size; note: potency is the fitted concentration of half-maximal effect
How it was run: as §2

[9] = qHTS of pediatric cancer cell lines to identify multiple opportunities for drug repurposing: Primary screen for SK-N-SH cells (AID 1347098); note: nearly all actives have a fitted effect of over 65% in size; note: potency is the fitted concentration of half-maximal effect
How it was run: (§3)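 Cells (500-1,000/well) rested 5 h, then received compounds for 48 h; metabolically active cells were measured by CellTiter-Glo luminescence. Final concentrations spanned up to 46 µM (MIPE, 11-point) or 0.59 nM-46 µM (NPC, 8-point) in primary screens, 11-point in follow-ups.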

[10] = qHTS of pediatric cancer cell lines to identify multiple opportunities for drug repurposing: Primary screen for NB1643 cells (AID 1347099); note: nearly all actives have a fitted effect of over 50% in size; note: potency is the fitted concentration of half-maximal effect
How it was run: as §2

[11] = qHTS of pediatric cancer cell lines to identify multiple opportunities for drug repurposing: Primary screen for LAN-5 cells (AID 1347100); note: potency is the fitted concentration of half-maximal effect
How it was run: (§4)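 Cells (500-1,000/well) in growth media were settled 5 h at 37 degrees C, then given compounds for 48 h. Viability was read as CellTiter-Glo luminescence. Primary runs used MIPE at 11 points (0.78 nM-46 µM) and NPC at 8 points (0.59 nM-46 µM); follow-ups used 11 points.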

[12] = qHTS of pediatric cancer cell lines to identify multiple opportunities for drug repurposing: Primary screen for Rh18 cells (AID 1347102); note: nearly all actives have a fitted effect of over 65% in size; note: potency is the fitted concentration of half-maximal effect
How it was run: as §4

[13] = qHTS of pediatric cancer cell lines to identify multiple opportunities for drug repurposing: Primary screen for OHS-50 cells (AID 1347103); note: nearly all actives have a fitted effect of over 40% in size; note: potency is the fitted concentration of half-maximal effect
How it was run: as §3

[14] = qHTS of pediatric cancer cell lines to identify multiple opportunities for drug repurposing: Primary screen for RD cells (AID 1347104); note: nearly all actives have a fitted effect of over 55% in size; note: potency is the fitted concentration of half-maximal effect
How it was run: as §2

[15] = qHTS of pediatric cancer cell lines to identify multiple opportunities for drug repurposing: Primary screen for MG 63 (6-TG R) cells (AID 1347105); note: nearly all actives have a fitted effect of over 50% in size; note: potency is the fitted concentration of half-maximal effect
How it was run: as §2

[16] = qHTS of pediatric cancer cell lines to identify multiple opportunities for drug repurposing: Primary screen for BT-12 cells (AID 1347101); note: nearly all actives have a fitted effect of over 25% in size; note: potency is the fitted concentration of half-maximal effect
How it was run: as §3

[17] = qHTS of pediatric cancer cell lines to identify multiple opportunities for drug repurposing: Primary screen for control Hh wild type fibroblast cells (AID 1347106);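 note: series mostly up to about 46 µM; a drop in luminescence marks cytotoxicity and a rise apparent proliferation; nearly all actives have a fitted effect of over 55% in size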
How it was run: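 Viability after 48 h compound treatment at 37C, 500-1,000 cells/well, read as ATP luminescence with CellTiter-Glo. Primary screens used 11-point (MIPE, 0.78 nM-46 µM) or 8-point (NPC, 0.59 nM-46 µM) final concentrations; follow-up screens used 11-point dilutions.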

[18] = qHTS of pediatric cancer cell lines to identify multiple opportunities for drug repurposing: Primary screen for U-2 OS cells (AID 1347096); note: nearly all actives have a fitted effect of over 50% in size
How it was run: as §4

Compound | Potency [1] | Potency [2] | Potency [3] | Potency [4] | Potency [5] | Potency [6] | Potency [7] | Potency [8] | Potency [9] | Potency [10] | Potency [11] | Potency [12] | Potency [13] | Potency [14] | Potency [15] | Potency [16] | Potency [17] | Potency [18]
CC(C)(O)c1cc2nc(-c3cnc(N)nc3)nc(N3CCOCC3)c2s1 | 0.466 µM (active) | 0.148 µM (active) | 0.235 µM (active) | 0.372 µM (active) | 0.0118 µM (active) | 0.769 µM (active) | 0.0935 µM (active) | 0.235 µM (active) | 8.57 µM (active) | 0.187 µM (active) | 0.372 µM (active) | 0.372 µM (active) | 0.0306 µM (active) | 0.209 µM (active) | 0.0469 µM (active) | – | – | –
CCCCOc1c(C(=O)c2c(F)cc(C)cc2F)cnc2n[nH]cc12 | inactive | 11.8 µM (active) | 1.18 µM (active) | 2.35 µM (active) | 1.66 µM (active) | 17.2 µM (active) | 2.35 µM (active) | 3.72 µM (active) | – | 2.96 µM (active) | 4.18 µM (active) | inactive | 5.44 µM (active) | – | 11.8 µM (active) | 6.11 µM (active) | – | –
OCCCNc1cc(-c2ccnc(Nc3cccc(Cl)c3)n2)ccn1 | 0.37 µM (active) | 0.187 µM (active) | 0.0833 µM (active) | 0.0469 µM (active) | 0.105 µM (active) | 0.243 µM (active) | 0.0935 µM (active) | 0.148 µM (active) | – | – | – | – | 0.153 µM (active) | 0.235 µM (active) | – | 0.193 µM (active) | – | –
Cc1nc(N)ncc1-c1nc(N2CCOCC2)c2sc(C(C)(C)O)cc2n1 | 2.34 µM (active) | 0.935 µM (active) | 1.05 µM (active) | 1.18 µM (active) | 0.0469 µM (active) | 6.11 µM (active) | 0.59 µM (active) | 0.833 µM (active) | 1.21 µM (active) | 0.469 µM (active) | 1.32 µM (active) | 1.18 µM (active) | 0.0685 µM (active) | 1.48 µM (active) | 0.296 µM (active) | – | – | –
Cc1cnc(Nc2ccc(F)cc2Cl)nc1-c1c[nH]c(C(=O)N[C@H](CO)c2cccc(Cl)c2)c1 | inactive | 7.43 µM (active) | 0.264 µM (active) | 0.0372 µM (active) | 2.35 µM (active) | 0.485 µM (active) | 0.833 µM (active) | 1.48 µM (active) | 17.1 µM (active) | 18.7 µM (active) | 0.469 µM (active) | – | 0.544 µM (active) | 2.35 µM (active) | 29.6 µM (active) | 0.432 µM (active) | inactive | –
Clc1cccc(-c2nnnn2Cc2cccnc2)c1Cl | inactive | inactive | inactive | inactive | – | inactive | inactive | inactive | inactive | inactive | inactive | inactive | inactive | inactive | inactive | inactive | inactive | inactive
CN[C@H]1CCc2cc(OC)c(OC)c(OC)c2-c2ccc(OC)c(=O)cc21 | 0.037 µM (active) | 0.0037 µM (active) | 0.001 µM (active) | 0.0012 µM (active) | 0.0026 µM (active) | 0.0061 µM (active) | 0.001 µM (active) | 0.0037 µM (active) | – | – | 0.0023 µM (active) | – | 0.0015 µM (active) | – | inactive | 0.0039 µM (active) | – | –
COc1ccc2c(c1)CC[C@@H](CN(C)CC(=O)O)[C@H]2c1ccccc1 | 3.7 µM (active) | 2.96 µM (active) | 1.18 µM (active) | 1.87 µM (active) | 1.18 µM (active) | 6.11 µM (active) | 0.662 µM (active) | 2.09 µM (active) | – | – | 1.05 µM (active) | – | 4.32 µM (active) | – | 2.96 µM (active) | – | inactive | –
COc1cc(=C2C=c3ccccc3=N2)[nH]c1=Cc1[nH]c(C)cc1C | inactive | 14.8 µM (active) | 1.18 µM (active) | 4.69 µM (active) | 3.72 µM (active) | 7.69 µM (active) | 0.743 µM (active) | 4.69 µM (active) | 19.2 µM (active) | 14.8 µM (active) | 5.9 µM (active) | 10.5 µM (active) | 7.69 µM (active) | – | 11.8 µM (active) | 6.85 µM (active) | – | –
CCC1=C[C@@H]2CN(C1)Cc1c([nH]c3ccccc13)[C@@](C(=O)OC)(c1cc3c(cc1OC)N(C)[C@@H]1[C@@](O)(C(=O)OC)[C@H](OC(C)=O)[C@]4(CC)C=CCN5CC[C@]31[C@@H]54)C2 | 0.104 µM (active) | 0.187 µM (active) | 0.0332 µM (active) | 0.0093 µM (active) | 0.0083 µM (active) | 0.0432 µM (active) | 0.235 µM (active) | 0.0166 µM (active) | – | 0.059 µM (active) | 0.0093 µM (active) | – | 0.0432 µM (active) | 0.0187 µM (active) | – | 0.0769 µM (active) | – | –
COc1cc2c(NC3CCN(C(C)C)CC3)nc(C3CCCCC3)nc2cc1OCCCN1CCCC1 | inactive | 18.7 µM (active) | 23.5 µM (active) | 5.9 µM (active) | 29.6 µM (active) | 30.6 µM (active) | – | 18.7 µM (active) | 10.8 µM (active) | 20.9 µM (active) | 20.9 µM (active) | 23.5 µM (active) | 19.3 µM (active) | 11.8 µM (active) | 23.5 µM (active) | 27.3 µM (active) | – | inactive
